From PubChem BioAssay (NCI)
Compounds without any hit were thinned out: in the full panel of roughly 79,000, 15% have a hit. Unmarked numbers belong to inactive results. Active and inactive are the calls of the source. No stated cut-off is given here; in the data, active means growth inhibition above about 70%; inactive means the rest.

What was measured:
[1] = NCI Yeast Anticancer Drug Screen. Data for the rad52 strain (AID 147);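 further: 0% = growth of vehicle-treated control cultures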; settings: S. cerevisiae rad52 mutant growth inhibition, stronger effect = higher value
How it was run: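 Measured: yeast growth inhibition. System: strain with a defined DNA damage repair alteration. Reference: vehicle-treated control cultures.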

[2] = NCI Yeast Anticancer Drug Screen. Data for the wt1 strain (AID 149);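 further: 0% = growth of vehicle-treated wt1 cultures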; settings: S. cerevisiae wt1 strain (SPY 50644) growth inhibition, stronger effect = higher value
How it was run: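 Growth inhibition read against vehicle controls after compound exposure of the wt1 yeast strain.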

[3] = NCI Yeast Anticancer Drug Screen. Data for the rad50EPP+ strain (AID 151);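 further: 0% = growth of vehicle-treated control cultures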; settings: S. cerevisiae rad50 mutant strain, stronger effect = higher value
How it was run: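 One strain with a rad50 alteration (rad50EPP+) was compound-treated, its growth then compared to that of vehicle controls.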

[4] = NCI Yeast Anticancer Drug Screen. Data for the mgt1 strain (AID 153); settings: S. cerevisiae mgt1 mutant growth inhibition, stronger effect = higher value
How it was run: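 After exposure of the mgt1 yeast mutant to compound, growth was measured and reported as inhibition compared with vehicle controls.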

[5] = NCI Yeast Anticancer Drug Screen. Data for the rad50 strain (AID 155);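 further: 0% = growth of vehicle-only cultures of the same strain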; settings: S. cerevisiae rad50 strain growth inhibition, stronger effect = higher value
How it was run: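 Readout: growth inhibition relative to vehicle-treated cultures. Compound exposure was carried out in a genetically defined yeast strain deficient in DNA damage repair.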

[6] = NCI Yeast Anticancer Drug Screen. Data for the mec2-1 strain (AID 157); settings: S. cerevisiae mec2-1 strain, stronger effect = higher value
How it was run: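 Test agents were screened against the mec2-1 yeast strain, with defined DNA repair or cell cycle alteration. Growth was scored as inhibition against vehicle-only controls.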

[7] = NCI Yeast Anticancer Drug Screen. Data for the rad14 strain (AID 159);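 further: 0% = growth of vehicle-treated control cultures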; settings: S. cerevisiae rad14 strain growth inhibition, stronger effect = higher value
How it was run: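 Growth inhibition vs vehicle controls; genetically altered yeast strain (DNA damage repair defect) treated with test compounds.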

[8] = NCI Yeast Anticancer Drug Screen. Data for the sgs1 mgt1 strain (AID 161);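 further: 0% = growth of cultures given vehicle only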; settings: S. cerevisiae sgs1 mgt1 strain, stronger effect = higher value
How it was run: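 Read-out: growth inhibition vs vehicle controls. Cells: mutant yeast strain deficient in DNA damage repair.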

[9] = NCI Yeast Anticancer Drug Screen. Data for the cln2 rad14 strain (AID 165);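 further: 0% = growth equal to vehicle treated cultures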; settings: S. cerevisiae cln2 rad14 strain, stronger effect = higher value
How it was run: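 Growth of compound-exposed yeast (cln2 rad14 genotype) measured and expressed as inhibition relative to vehicle.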

[10] = NCI Yeast Anticancer Drug Screen. Data for the bub3 strain (AID 167); settings: S. cerevisiae bub3 mutant strain, stronger effect = higher value
How it was run: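 Readout: yeast growth inhibition, expressed relative to vehicle-only wells. The test organism is a mutant strain from a panel with lesions in DNA repair or checkpoint genes.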

[11] = NCI Yeast Anticancer Drug Screen. Data for the wt2 strain (AID 169);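 further: 0% = growth of vehicle-treated yeast cultures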; settings: S. cerevisiae wt2 strain growth inhibition, stronger effect = higher value
How it was run: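 Genetically defined yeast strains from a DNA-repair/cell-cycle panel were used. Compound-exposed yeast growth was measured, and the inhibition was calculated relative to vehicle treatment.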

[12] = NCI Yeast Anticancer Drug Screen. Data for the mlh1 strain (AID 171);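 further: 0% = growth of vehicle-treated control cultures of the same strain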; settings: S. cerevisiae mlh1 strain growth inhibition, stronger effect = higher value
How it was run: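 Here the genetically defined yeast mutant is grown with each compound, and the extent to which its growth falls below that of vehicle-exposed cells is reported.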

[13] = NCI Yeast Anticancer Drug Screen. Data for the sgs1 strain (AID 173);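 further: 0% = growth of vehicle-only control cultures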; settings: S. cerevisiae sgs1 mutant, stronger effect = higher value
How it was run: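 Relative growth inhibition, referenced to vehicle, was determined in a yeast strain with a defined alteration affecting DNA damage repair or cell cycle control after compound exposure.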

[14] = NCI Yeast Anticancer Drug Screen. Data for the mlh1 rad18 strain (AID 175); settings: S. cerevisiae mlh1 rad18 strain growth inhibition, stronger effect = higher value
How it was run: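 In this whole-cell yeast screen, a strain with altered DNA damage repair is challenged with compound, and its growth is measured against matched vehicle-treated controls.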

[15] = NCI Yeast Anticancer Drug Screen. Data for the rad18 strain (AID 177); settings: S. cerevisiae rad18 mutant growth inhibition, stronger effect = higher value
How it was run: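 Screen uses a yeast strain with a defined lesion in DNA damage repair; compound effect is read as loss of growth compared to untreated vehicle cultures.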

[16] = at 5.0 µM (retest, dose inferred, filed as 0.5)
[17] = at 50.0 µM (retest, dose inferred, filed as 5.0)

In the case of `CCNC(=O)OCC1C2=C(C(=O)C(C)=C(N)C2=O)N2CC3C(N3C)C12OC` (stereo not drawn), the growth inhibition ([1]; at 1.2 µM) is reported as 4%, the growth inhibition ([1]; at 3.7 µM) is reported as 25% and the growth inhibition ([1]; at 11.0 µM) is reported as 25%. For the same compound, the growth inhibition ([1]; at 33.0 µM) was 63%, the growth inhibition ([1]; at 100.0 µM) was 81% (active) and the growth inhibition ([2]; at 1.2 µM) was -19%. It also gave a growth inhibition ([2]; at 3.7 µM) of -16%, a growth inhibition ([2]; at 11.0 µM) of -4% and a growth inhibition ([2]; at 33.0 µM) of 23%. It also gave a growth inhibition ([2]; at 100.0 µM) of 67%, a growth inhibition ([3]; at 1.2 µM) of 6% and a growth inhibition ([3]; at 3.7 µM) of -12%. It also gave a growth inhibition ([3]; at 11.0 µM) of -6%, a growth inhibition ([3]; at 33.0 µM) of 13% and a growth inhibition ([3]; at 100.0 µM) of 41%. It also gave a growth inhibition ([4]; at 1.2 µM) of 2%, a growth inhibition ([4]; at 3.7 µM) of 2% and a growth inhibition ([4]; at 11.0 µM) of 21%. The growth inhibition ([4]; at 33.0 µM) was 37%, the growth inhibition ([4]; at 100.0 µM) was 74% (active) and the growth inhibition ([5]; at 1.2 µM) was 14%. It also gave a growth inhibition ([5]; at 3.7 µM) of 15%, a growth inhibition [5, 16] of 34% and a growth inhibition ([5]; at 11.0 µM) of 19%. The growth inhibition ([5]; at 33.0 µM) was 57%, the growth inhibition [5, 17] was 70% (active) and the growth inhibition ([5]; at 50.0 µM) was 58%. The growth inhibition ([5]; at 100.0 µM) was 78% (active), the growth inhibition ([6]; at 1.2 µM) was 9% and the growth inhibition ([6]; at 3.7 µM) was 13%. It also gave a growth inhibition [6, 16] of 23%, a growth inhibition ([6]; at 11.0 µM) of 18% and a growth inhibition ([6]; at 33.0 µM) of 58%. The growth inhibition [6, 17] was 71% (active), the growth inhibition ([6]; at 50.0 µM) was 63.6% and the growth inhibition ([6]; at 100.0 µM) was 87% (active). It also gave a growth inhibition ([7]; at 1.2 µM) of -9%, a growth inhibition ([7]; at 3.7 µM) of -5% and a growth inhibition ([7]; at 11.0 µM) of 8%. The growth inhibition ([7]; at 33.0 µM) was 45%, the growth inhibition ([7]; at 100.0 µM) was 78% (active) and the growth inhibition [8, 16] was 23%. It also gave a growth inhibition [8, 17] of 68%, a growth inhibition ([8]; at 50.0 µM) of 47.6% and a growth inhibition [9, 16] of 14%. For the same compound, the growth inhibition [9, 17] was 50%, the growth inhibition ([9]; at 50.0 µM) was 44.7% and the growth inhibition ([10]; at 1.2 µM) was 13%. For the same compound, the growth inhibition ([10]; at 3.7 µM) was 9%, the growth inhibition [10, 16] was 21% and the growth inhibition ([10]; at 11.0 µM) was 10%. The growth inhibition ([10]; at 33.0 µM) was 36%, the growth inhibition [10, 17] was 50% and the growth inhibition ([10]; at 50.0 µM) was 21.8%. The growth inhibition ([10]; at 100.0 µM) was 71% (active), the growth inhibition ([11]; at 1.2 µM) was -37% and the growth inhibition ([11]; at 3.7 µM) was -32%. For the same compound, the growth inhibition ([11]; at 11.0 µM) was -28%, the growth inhibition ([11]; at 33.0 µM) was 6% and the growth inhibition ([11]; at 100.0 µM) was 34%. The growth inhibition ([12]; at 1.2 µM) was 15%, the growth inhibition ([12]; at 3.7 µM) was 18% and the growth inhibition ([12]; at 11.0 µM) was 32%. For the same compound, the growth inhibition ([12]; at 33.0 µM) was 56%, the growth inhibition ([12]; at 100.0 µM) was 84% (active) and the growth inhibition ([13]; at 1.2 µM) was 4%. For the same compound, the growth inhibition ([13]; at 3.7 µM) was 16%, the growth inhibition ([13]; at 11.0 µM) was 29% and the growth inhibition ([13]; at 33.0 µM) was 59%. For the same compound, the growth inhibition ([13]; at 100.0 µM) was 81% (active), the growth inhibition [14, 16] was 73% (active) and the growth inhibition [14, 17] was 92% (active). For the same compound, the growth inhibition ([14]; at 50.0 µM) was 70.8% (active), the growth inhibition ([15]; at 1.2 µM) was 13% and the growth inhibition ([15]; at 3.7 µM) was 40%. The growth inhibition ([15]; at 11.0 µM) was 72% (active), the growth inhibition ([15]; at 33.0 µM) was 89% (active) and the growth inhibition ([15]; at 100.0 µM) was 91% (active).
